About 83,000 compounds went through this panel and 20% of them were active in at least one assay; those are over-represented in the sample as a whole.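 For each line, cells grew in 96-well plates with the test compound present at a single concentration for 48 hours.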 Active and inactive are the calls of the source. The calls were made as follows: active = growth percent below 10; inactive = the rest.
The compounds below were run on NCI-H23 lung (assay: NCI-60 one-dose screen, 48 h (100 = growth as untreated, 0 = no growth, -100 = all killed)). Details: 10 µM unless noted.
In the case of `COc1ccc(CNc2ccc3nc(CCC4CCCCC4)[nH]c3c2)cc1`, the growth is reported as 77.5% (inactive). `CC(C)(C)[C@H](OCc1cn([C@H]2C[C@@H](O)[C@@H](CO)O2)c(=O)[nH]c1=O)c1ccc(C#Cc2ccccc2)cc1[N+](=O)[O-]` was tested, and the growth was 90.2% (inactive). With `N#C/C(=C\c1cccc2cnccc12)N1N=NC2C=CC=CC21` (centres undefined) the growth was 48.5% (inactive). With `Cc1c2cnccc2c(C)c2c1c1cc(C(=O)O)ccc1n2C` the growth was -32.4% (active). In the case of `COCCn1cc(-c2nc(-c3cc4cccnc4n3C)cs2)c2cc(OC)ccc21`, the growth is reported as 32.6% (inactive). `Cc1ccc(S(=O)(=O)N(CCC(=O)O)c2ccccc2)cc1` was tested, and the growth was 112% (inactive). With `C=CN(C(=O)N1CCN(c2cc3c(cc2F)c(=O)c(C(=O)O)cn3C2CC2)CC1)c1nc(-c2ccc(C)cc2)cs1` the growth was 13.4% (inactive). With `CCOC(=O)/C(=C/c1ccc([N+](=O)[O-])cc1)C(=O)c1ccccc1` the growth was 48% (inactive). For `CC(C)C(=O)Nc1ncc(C(=O)NCCN(Cc2ccccc2)C(=O)c2ccc(S(=O)(=O)Nc3ccccc3)cc2)s1`, the growth was 97.3% (inactive). In the case of `OC1CSSC1Cn1cnc2c(Nc3ccc(F)c(Cl)c3)ncnc21` (centres undefined), the growth is reported as 60.2% (inactive). For `CCCCCCCCNc1ncnc2c1ncn2Cc1nnc2c3ccccc3c(Cl)nn12`, the growth was 59.6% (inactive). For `CN1C(=O)N(C)C2C1NN=c1s/c(=C\c3ccc(F)cc3)c(=O)n12` (centres undefined), the growth was 50.8% (inactive). In the case of `COC(=O)c1cc(-c2cc(OC)c(OC)c(OC)c2)[nH]c1N/N=C/c1c(Cl)cccc1Cl`, the growth is reported as -15.6% (active). In the case of `COc1ccc(Nc2nc(Nc3cc(C)[nH]n3)c3cc(OC)c(OC)cc3n2)cc1`, the growth is reported as -74.7% [20 µM] (active). For `CCN1C(=O)N(CC)C2C1NN=c1s/c(=C\c3ccc(F)cc3)c(=O)n12` (centres undefined), the growth was 39.3% (inactive). For `CC(C)c1nc(N(C)S(C)(=O)=O)nc(-c2ccc(F)cc2)c1/C=C/C(=O)C[C@@H](O)CC(=O)O`, the growth was 99.8% (inactive). With `C=C(C)[C@@H]1CC[C@]2(COCCCNCCCN)CC[C@]3(C)[C@H](CC[C@@H]4[C@@]5(C)CC[C@H](OCCCN)C(C)(C)[C@@H]5CC[C@]43C)[C@@H]12` the growth was -73.2% (active). For `C=C(C)[C@@H]1CC[C@]2(COC(=O)c3cccnc3)CC[C@]3(C)[C@H](CC[C@@H]4[C@@]5(C)CCCN(C(=O)c6cccnc6)C(C)(C)[C@@H]5CC[C@]43C)[C@@H]12`, the growth was 42.6% (inactive). With `COc1cccc(C2C(C#N)=C(N)Oc3c2ccc2ccccc32)c1` (centres undefined) the growth was 28.4% (inactive). `C#Cc1cccc(Nc2ncnc3ccc(-c4cnc(Cl)c(NS(C)(=O)=O)c4)cc23)c1` was tested, and the growth was -5.52% (active). In the case of `CCN1C(=O)N(CC)C2C1NN=c1s/c(=C3\C(=O)N(C)c4ccccc43)c(=O)n12` (centres undefined), the growth is reported as 37% (inactive). With `O=C(Nc1ncc(Cc2ccccc2)s1)c1ccc2c(c1)OCCO2` the growth was 30.8% (inactive). For `COc1cc(/C=C/c2cc(/C=C/c3ccc(O)c(OC)c3)n(C(=O)Nc3ccc(C)cc3C)n2)ccc1O`, the growth was -26.1% (active). For `CC(C)(C)CC(C)(C)Nc1c(-c2c(O)c3ccccc3oc2=O)nc2sccn12`, the growth was 97.9% (inactive). For `COc1ccc(Cn2cc3c(c2)-c2oncc2CC3)cc1`, the growth was 79.8% (inactive).

These compounds were tested on NCI-H226 lung in the same assay as above. Details: 10 µM unless noted.
With `O=C(Nc1ccc(Cl)cc1)C1=NCCCCN1` the growth was 84.7% (inactive). With `Fc1ccc(/C=C/c2cc(/C=C/c3ccc(F)cc3)n(-c3cc(F)cc(F)c3)n2)cc1` the growth was 109% (inactive). With `Nc1n[nH]c2cccc(C#Cc3cccc(C(=O)Nc4ccc(Cl)c(C(F)(F)F)c4)c3)c12` the growth was 36% (inactive). With `CC/C(=C(/c1ccc(Cl)cc1)c1ccc(OCCN2CCCCCC2)cc1)c1ccccc1` the growth was 97.6% (inactive). In the case of `COC(CCP(=O)(c1ccccc1)c1ccccc1)(C(=O)c1ccccc1)c1ccccc1` (centres undefined), the growth is reported as 85.7% (inactive). In the case of `CC(=O)CC(=O)c1ccccc1.[Cu+2]`, the growth is reported as 114% (inactive). In the case of `CN1CCN(Cc2ccc(NC(=O)c3cncc(C#Cc4cnc(N)c5ccc(C#N)cc45)c3)cc2C(F)(F)F)CC1`, the growth is reported as -35.1% (active). With `CNC(=O)c1cc(Oc2ccc3nc(NC(=O)NC(C)C)sc3c2)ccn1` the growth was 79.2% (inactive). `N/C(=N\c1nc2ccccc2s1)NC(=O)Nc1ccccc1` was tested, and the growth was 87.8% (inactive). `CCOC(=O)/C(=C\c1ccccc1Cl)P(=O)(OCC)OCC` was tested, and the growth was 66.4% (inactive). For `O=C(/C=C/c1ccc(Cl)cc1)c1ccc(-n2cc(CN3CCN(c4cc5c(cc4F)c(=O)c(C(=O)O)cn5C4CC4)CC3)nn2)cc1`, the growth was 76.3% (inactive). In the case of `COc1cc2cc(Oc3ccc(NC(=O)Nc4ccc(Cl)c(Cl)c4)cc3)c(C)nc2cc1OCCN1CCCCC1`, the growth is reported as 77.7% (inactive). With `CCN(CC)CCN1C(=O)c2c(c(C)c3c(oc4cc(OC)ccc43)c2C)C1=O` the growth was 27.8% (inactive). `Cn1ncc(CC(=O)O)c1-n1nnc2cc(Cl)ccc2c1=O` was tested, and the growth was 95.2% (inactive). `COc1ccc(CNc2ccc3nc(CCC4CCCCC4)[nH]c3c2)cc1` was tested, and the growth was 73.8% (inactive). `CC(C)(C)[C@H](OCc1cn([C@H]2C[C@@H](O)[C@@H](CO)O2)c(=O)[nH]c1=O)c1ccc(C#Cc2ccccc2)cc1[N+](=O)[O-]` was tested, and the growth was 99.3% (inactive). With `N#C/C(=C\c1cccc2cnccc12)N1N=NC2C=CC=CC21` (centres undefined) the growth was 68.7% (inactive). `Cc1c2cnccc2c(C)c2c1c1cc(C(=O)O)ccc1n2C` was tested, and the growth was -25.8% (active). `COCCn1cc(-c2nc(-c3cc4cccnc4n3C)cs2)c2cc(OC)ccc21` was tested, and the growth was 46.6% (inactive). For `Cc1ccc(S(=O)(=O)N(CCC(=O)O)c2ccccc2)cc1`, the growth was 109% (inactive). For `C=CN(C(=O)N1CCN(c2cc3c(cc2F)c(=O)c(C(=O)O)cn3C2CC2)CC1)c1nc(-c2ccc(C)cc2)cs1`, the growth was 35.4% (inactive). For `CCOC(=O)/C(=C/c1ccc([N+](=O)[O-])cc1)C(=O)c1ccccc1`, the growth was 21.3% (inactive). `CC(C)C(=O)Nc1ncc(C(=O)NCCN(Cc2ccccc2)C(=O)c2ccc(S(=O)(=O)Nc3ccccc3)cc2)s1` was tested, and the growth was 98% (inactive). For `OC1CSSC1Cn1cnc2c(Nc3ccc(F)c(Cl)c3)ncnc21` (centres undefined), the growth was 87.9% (inactive). For `CCCCCCCCNc1ncnc2c1ncn2Cc1nnc2c3ccccc3c(Cl)nn12`, the growth was 39.9% (inactive). In the case of `CN1C(=O)N(C)C2C1NN=c1s/c(=C\c3ccc(F)cc3)c(=O)n12` (centres undefined), the growth is reported as 62.9% (inactive). For `COC(=O)c1cc(-c2cc(OC)c(OC)c(OC)c2)[nH]c1N/N=C/c1c(Cl)cccc1Cl`, the growth was 72.5% (inactive). `COc1ccc(Nc2nc(Nc3cc(C)[nH]n3)c3cc(OC)c(OC)cc3n2)cc1` was tested, and the growth was -47.2% [20 µM] (active). For `CCN1C(=O)N(CC)C2C1NN=c1s/c(=C\c3ccc(F)cc3)c(=O)n12` (centres undefined), the growth was 63.4% (inactive). In the case of `CC(C)c1nc(N(C)S(C)(=O)=O)nc(-c2ccc(F)cc2)c1/C=C/C(=O)C[C@@H](O)CC(=O)O`, the growth is reported as 113% (inactive). `C=C(C)[C@@H]1CC[C@]2(COCCCNCCCN)CC[C@]3(C)[C@H](CC[C@@H]4[C@@]5(C)CC[C@H](OCCCN)C(C)(C)[C@@H]5CC[C@]43C)[C@@H]12` was tested, and the growth was 45.2% (inactive). For `C=C(C)[C@@H]1CC[C@]2(COC(=O)c3cccnc3)CC[C@]3(C)[C@H](CC[C@@H]4[C@@]5(C)CCCN(C(=O)c6cccnc6)C(C)(C)[C@@H]5CC[C@]43C)[C@@H]12`, the growth was 42.1% (inactive). With `COc1cccc(C2C(C#N)=C(N)Oc3c2ccc2ccccc32)c1` (centres undefined) the growth was 47.1% (inactive). For `C#Cc1cccc(Nc2ncnc3ccc(-c4cnc(Cl)c(NS(C)(=O)=O)c4)cc23)c1`, the growth was 2.26% (active). In the case of `CCN1C(=O)N(CC)C2C1NN=c1s/c(=C3\C(=O)N(C)c4ccccc43)c(=O)n12` (centres undefined), the growth is reported as 96.7% (inactive). For `O=C(Nc1ncc(Cc2ccccc2)s1)c1ccc2c(c1)OCCO2`, the growth was 12.8% (inactive). With `COc1cc(/C=C/c2cc(/C=C/c3ccc(O)c(OC)c3)n(C(=O)Nc3ccc(C)cc3C)n2)ccc1O` the growth was -3.7% (active). In the case of `CC(C)(C)CC(C)(C)Nc1c(-c2c(O)c3ccccc3oc2=O)nc2sccn12`, the growth is reported as 88.9% (inactive). `COc1ccc(Cn2cc3c(c2)-c2oncc2CC3)cc1` was tested, and the growth was 86.9% (inactive).

Reference: PubChem BioAssay (NCI)
